Experimental findings from PubChem BioAssay AID720569 (National Center for Advancing Translational Sciences (NCATS), 2013) are described below.

Some of the results follow. Records with an inconclusive call do not appear. Active and inactive are the calls of the source. The call rests on the fitted dose curve; in most records, active means well fitted inhibition curve with a large enough effect; inconclusive means small, poorly fitted or top-dose-only effect; inactive means no such curve, though single readings can be large or run the other way.

This test relates to pyruvate kinase (Trypanosoma brucei). Description: qHTS of Trypanosoma Brucei Inhibitors: Confirmatory Assay for Cherry-picked Compounds. Further: nearly all actives have a fitted effect of over 70% in size. Particulars: recombinant TbPYK, Kinase-Glo ATP luminescence. The source says: Members of the Trypanosomatidae family of parasitic protozoans cause a spectrum of diseases throughout the tropical and subtropical world. Sleeping sickness, caused by two subspecies of Trypanosoma brucei, is endemic to areas of sub-Saharan Africa, while Chagas' disease, a manifestation of Trypanosoma cruzi infection, is prevalent throughout Central and South America. In addition, many species of Leishmania are responsible for a range of cutaneous and visceral diseases, causing ulcers, destructive lesions and kalaazar, a lethal infection of the viscera. These diseases cause severe public health and economic burdens on populations that are often already caught in a tragic cycle of poverty, poor nutrition and disease. Collectively, parasites of the trypanosomatid family infect 30 million people worldwide (~500 million live in endemic areas), and account for ~130K deaths annually. Existing treatments have developed little in the past 50 years, and suffer from toxicity, poor efficacy and resistance; the goal of this project is to develop lead drugs that will be suitable for entry into pre-clinical trials. […] Glycolysis in axenically cultured T. cruzi, representing the intracellular pathogenic stage, is also essential for these parasites. {Engel, 1987} This project aims to discover and optimize selective inhibitors of the glycolytic enzyme pyruvate kinase (PYK) from Trypanosoma brucei, the parasite that causes sleeping sickness. […] Trypanosomatid PYKs show significant differences from their human counterparts including only 47-50% sequence identity and different allosteric and activation properties.{Callens, 1992} To this end, a qHTS was done against the MLSMR to discover inhibitors. NIH Molecular Libraries Probe Production Network [MLPCN] NIH Chemical Genomics Center [NCGC] Grant: MH095452 PI Name: Malcolm Walkinshaw, University of Edinburgh
Two uL of TbPYK/substrate buffer (columns 1-3, 5-48) are dispensed into Greiner white solid bottom 1536-well assay plates; column 4 receives only TEA buffer as 0x TbPYK controls. Compounds are then transferred via Kalypsys pin tool equipped with 1536-pin array (10 nL slotted pins, V&P Scientific, San Diego, CA). Following addition of compound, 2 uL of ADP (130 uM final concentration, all columns) is added to initiate the reaction. The plates are then incubated at room temperature for 45 minutes. Kinase-Glo Plus reagent is added (3 uL) and plates incubated for 10 minutes, before being transferred to a ViewLux high-throughput CCD imager (PerkinElmer) wherein single end-point measurements of luminescence are acquired using a clear filter. All reagents are diluted in an assay buffer consisting of 50 mM TEA (pH 7.2), 100 mM KCl, 10 mM MgCl2, 0.05% BSA and 0.01% Tween-20. […]
A general note: In qHTS, concentration-response curves come from the screen itself.
Potency means the concentration at half of the fitted maximal effect.

For the molecule `COc1ccc(N2C(=O)/C(=C/c3ccco3)C(=O)NC2=S)cc1`, the Potency is 14.1 µM (active).

As for `Cc1ccc2c(c1)=C/C(=C\c1c(O)[nH]c(=O)[nH]c1=O)C(=O)N=2`, the Potency is 17.8 µM (active).

Consider `O=C1NC(=O)N(c2ccccc2)C(=O)/C1=C/c1ccc([N+](=O)[O-])s1`, for which the Potency was 8.91 µM (active).

`O=C(O)CCn1cc(C=C2C(=O)NC(=S)NC2=O)c(-c2cccc(Br)c2)n1`: the Potency is 6.31 µM (active).
